# Compound activity (PubChem BioAssay)
# M1 PAM parental = counter-screen for M1 PAMs: effect in parental CHO-K1 cells; ATP EC20, Fluo-8 calcium fluorescence; 0% at ATP EC20, 100% at ATP max; activation, % at 3 µM; actives 0.02% (n = 360,000);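 active means activation above the run cutoff, the mean activation of all test compounds plus 3 SD, cut at about 40% in these data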;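 further: peak over basal fluorescence ratio in a 140 s read after ATP addition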
# M1 ag parental = M1 agonist counterscreen hit in parental CHO-K1 cells. activation, % at 3 µM. actives 0.48% (n = 360,000). Fluo-8 calcium fluorescence; scaled to maximal ATP response, vehicle zero. AID 602248; in the data active means activation above about 15%;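 further: untransfected CHO-K1 host cells lacking M1 receptor as counterscreen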
# M1 antag = human CHRM1 antagonism; P11229; CHO-K1 hM1, Fluo-8 calcium fluorescence, ACh EC80 antagonist; inhibition, % at 3 µM; actives 1.3% (n = 360,000);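 active means percent inhibition above its own plate's cutoff, namely the mean of that plate's compound wells plus 3 SD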;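 further: peak over basal fluorescence ratio during 140 s after agonist addition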
# Target sequence (P11229 whole entry, looked up): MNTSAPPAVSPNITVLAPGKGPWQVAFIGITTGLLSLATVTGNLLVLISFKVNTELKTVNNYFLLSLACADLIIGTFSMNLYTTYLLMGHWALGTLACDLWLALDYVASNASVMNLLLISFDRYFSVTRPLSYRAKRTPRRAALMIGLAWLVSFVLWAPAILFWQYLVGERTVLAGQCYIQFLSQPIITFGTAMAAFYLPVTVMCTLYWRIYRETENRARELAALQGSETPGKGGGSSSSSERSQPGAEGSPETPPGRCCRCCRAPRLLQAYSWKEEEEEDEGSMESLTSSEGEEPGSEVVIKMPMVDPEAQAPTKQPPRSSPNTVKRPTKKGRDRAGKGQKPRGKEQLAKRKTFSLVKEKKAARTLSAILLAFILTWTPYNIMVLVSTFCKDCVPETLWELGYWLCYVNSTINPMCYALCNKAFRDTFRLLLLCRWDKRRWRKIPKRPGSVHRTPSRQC
# CHO-K1 Ca antag = counter-screen for M1 antagonists: effect in parental CHO-K1 cells; ATP-induced calcium, Fluo-8 fluorescence; inhibition, % at 3 µM; actives 0.6% (n = 360,000); AID 602250;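 active means inhibition above a per-plate cutoff, the plate's mean sample inhibition plus 3 SD, cut at about 24% in these data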
# M1 ag = activates human CHRM1 receptor | P11229 | CHO-K1 hM1, Fluo-8 calcium fluorescence, agonist mode; 0% DMSO, 100% acetylcholine EC100 | activation, % at 3 µM | actives 0.33% (n = 360,000);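 active means activation above the run's mean compound activation plus 3 SD, cut at about 16% in these data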;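 further: peak over basal fluorescence ratio within a 140 s kinetic read after compound addition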
# M1 PAM = potentiates human M1 receptor response to acetylcholine; P11229; actives 0.088% (n = 360,000); CHO-K1 hM1, Fluo-8 calcium fluorescence, ACh EC20; 0% = ACh EC20, 100% = maximal ACh; activation, % at 3 µM; in the data active means activation above about 19%, passing the limit was not always enough
# A number is an active result; . = inactive. Most compounds without a hit are left out; they make up all but 2.3% or so of the library.
SMILES,M1 PAM parental,M1 ag parental,M1 antag,CHO-K1 Ca antag,M1 ag,M1 PAM
CCOC(=O)C(C(=O)OCC)c1cc(Br)c2noc3c2c1C(=O)c1ccccc1-3,.,.,35,.,.,.
C[N+]1(C)CCC(=C2c3ccccc3CC(=O)c3sccc32)CC1,.,.,94.6,.,.,.
CC(C(=O)Nc1cccc([N+](=O)[O-])c1)[n+]1ccccc1 (configuration not stated),.,.,.,.,.,.
Cc1ccc(S(=O)(=O)NNC(=O)c2c(O)c3ccccc3[nH]c2=O)cc1,.,16,.,.,.,.
COc1ccc(C2(c3ccc(OC)cc3)NC(=O)N(CC(=O)Nc3ccc(C(N)=O)cc3)C2=O)cc1,.,.,.,.,.,.
O=C(Nc1ccncc1)c1ccc2c(c1)C(=O)N(C1CCCCC1)C2=O,.,.,35,.,.,.
CSCCC(NS(=O)(=O)c1cccc(C(F)(F)F)c1)C(=O)N(C)Cc1ccc2c(c1)OCCO2 (configuration not stated),.,.,38,.,.,.
CC(Sc1nncs1)C(=O)Nc1ccc(S(=O)(=O)Nc2ncccn2)cc1 (configuration not stated),.,.,.,.,.,.
CCCNC(=O)c1ccc(S(=O)(=O)c2ccc(OC)cc2)c([N+](=O)[O-])c1,.,16.3,.,.,.,.
NC1(CO)COC(c2ccccc2)OC1 (configuration not stated),.,.,.,.,.,.
COc1ccc(C(=O)N/N=C/c2ccc3cccc(OCc4ccccc4)c3n2)cc1,.,.,31,.,.,.
N#Cc1ccc(COC(=O)c2cnc(Cl)c(Cl)c2)cc1,.,.,.,.,.,.
CN(C)C(C)(C)/C=C/C(O)(c1ccccc1)c1ccccc1,.,.,100.0,.,.,.
S=C(Nc1ccc(Cl)cc1)N(CCCN1CCOCC1)Cc1cccs1,.,.,45,.,.,.
c1ccc(-n2cc(CN3CCCC3)c(-c3ccc4c(c3)OCO4)n2)cc1,.,20,.,.,.,.
COC(=O)c1c(C(=O)OC)c(-c2cccc(F)c2)n2c1CS(=O)(=O)C2,.,.,.,.,.,.
COc1cc(OC)c(N(C)C(=O)CCNC(=O)Cn2cnc3ccccc3c2=O)cc1Cl,.,.,.,.,.,.
N#CCCN=C(NS(=O)(=O)c1ccccc1)c1ccccc1,.,.,.,.,.,28
Cc1ccc(C(=O)OCN2C(=O)c3ccccc3C2=O)o1,.,.,.,.,.,.
OC[C@@H]1CN(Cc2ccc(-c3ccccc3)cc2)C[C@H](n2cnc3c(NC4CCC4)ncnc32)O1,.,.,34,.,.,.
Cc1cc(C)nc(N/N=C/c2cn[nH]c2-c2ccc(F)cc2)n1,.,18,.,.,.,.
CCC(Oc1ccccc1)C(=O)OCC(=O)Nc1sccc1C(N)=O (configuration not stated),.,17,.,.,.,.
Cc1ccc(NC2CCCN(C(=O)CSc3ccncc3)C2)cc1C (configuration not stated),.,.,.,.,.,.
CCn1c(C)cc(C(=O)COC(=O)CNC(=O)c2ccco2)c1C,.,.,.,.,.,.
CN(CCCCCCCCC(=O)/C=N/O)Cc1ccccc1,.,.,68.7,.,.,.
SMILES,M1 PAM parental,M1 ag parental,M1 antag,CHO-K1 Ca antag,M1 ag,M1 PAM
CCCCCCSc1ccc([C@@H]2[C@@H]3C(=O)N(C)C(=O)[C@@H]3[C@]3(C(=O)OC)CCCCN23)cc1,.,.,.,.,.,.
COC(CN1C(=O)C(=O)/C(=C(/O)c2ccccc2)C1c1ccccn1)OC (configuration not stated),.,.,.,.,.,.
CC(=O)c1c(C)nn(CC(=O)NC2CCCN(Cc3ccc(CC(C)C)cc3)C2)c1C (configuration not stated),.,.,47,.,.,.
CC1CCc2c(sc3ncnc(NS(=O)(=O)c4cccs4)c23)C1 (configuration not stated),.,.,.,.,.,.
Cc1ccc(S(=O)(=O)N2CCN(C(=O)N(c3ccccc3)c3ccccc3)CC2)cc1,.,.,.,.,.,.
Cc1sc2c(c1C)CN(CCN1CCOCC1)CN2C(=O)c1ccccc1,.,.,.,.,.,.
COc1ccccc1C(O)c1ncc(-c2cccc3ccccc23)[nH]1 (configuration not stated),.,.,.,.,.,.
COc1cccc(-c2cccc3c2NC(=O)C3(C)Cc2ccccc2F)c1 (configuration not stated),.,.,.,.,.,.
CCOC(=O)c1sc(NC(=O)Nc2cccc(Cl)c2)cc1C,.,17.7,42.9,38.8,.,.
CC(C)c1c(O)ccc2c1CC[C@H]1C(C)(C)CCC[C@]21C,.,.,.,26.5,.,.
CC1OC2CC(=O)OC2C2=C1C(=O)c1c(O)cccc1C2=O (configuration not stated),.,.,50.3,.,16.3,.
O=[N+]([O-])c1cccc(C(O)C23CN4CN(CN(C4)C2)C3)c1 (configuration not stated),.,.,.,.,.,.
O[C@H]1CN(CC2CCCCC2)[C@@H](c2ccc(Cl)cc2)C[C@@H]1n1cc(C2CC2)nn1,.,.,37,.,.,.
O=C(COC(=O)C1(c2ccccc2)CC1)NNC(=O)c1ccccc1F,.,.,.,.,.,.
O=C(CN1CCC(NC(=O)c2ccccc2F)CC1)Nc1ccc2c(c1)OCCO2,.,16,.,.,.,.
CC1Cc2ccccc2N1S(=O)(=O)c1cccc(C(=O)NCCCO)c1 (configuration not stated),.,.,.,.,.,.
CCc1ccc(CNC(=O)C2CCCN(c3nnc(C)c4c(C)n(-c5ccccc5)nc34)C2)cc1 (configuration not stated),.,.,49.2,.,.,.
O=C1C2C3c4ccccc4C(c4ccccc43)C2C(=O)N1c1nc(-c2ccccc2)cs1 (configuration not stated),.,.,.,.,.,20.1
C=C1SC(Nc2c(C)cccc2C)=NC12CCCCC2,.,.,66,.,.,.
O=C(CSc1nc2ccccc2[nH]1)Nc1ccc(N2CCOCC2)cc1,.,.,.,.,.,.
COc1ccc2oc(C(=O)OCC(=O)N(C)CC(=O)Nc3ccc(C)cc3)c(C)c2c1,.,.,.,.,.,.
COc1ccc(Cl)cc1NC(=O)CN1C(=O)NC(Cc2c[nH]c3ccccc23)C1=O (configuration not stated),.,.,.,.,.,.
CC(Sc1nc(N)cc(=O)[nH]1)C(=O)Nc1cccc(Cl)c1 (configuration not stated),.,.,.,.,.,.
CCN1CCN(c2ccc(NC(=O)c3ccc4c(c3)OCO4)cc2)CC1,.,.,.,.,.,.
COc1ccc(NC(=O)CCCOc2ccc(Cl)c(C)c2)cc1S(=O)(=O)N1CCOCC1,.,.,.,.,.,.
Cc1cc(C)c2c(N)c(C(=O)NN3CC(=O)N(c4cccc(Cl)c4)CC3=O)sc2n1,.,.,.,.,.,.
